Hits are enriched below; roughly 0.99% of the tested compounds scored in any of these assays.
TRHR enhancer = allosteric enhancers of human TRH receptor. 0.66% of 360,000 active. enhancement, % at 2 µM. TRHR cells, fluo-8 calcium fluorescence, EC20 TRH enhancement. AID 493056; in the data active = enhancement above about 30%; note: 0% is about no effect
Target sequence (P34981 whole entry, looked up): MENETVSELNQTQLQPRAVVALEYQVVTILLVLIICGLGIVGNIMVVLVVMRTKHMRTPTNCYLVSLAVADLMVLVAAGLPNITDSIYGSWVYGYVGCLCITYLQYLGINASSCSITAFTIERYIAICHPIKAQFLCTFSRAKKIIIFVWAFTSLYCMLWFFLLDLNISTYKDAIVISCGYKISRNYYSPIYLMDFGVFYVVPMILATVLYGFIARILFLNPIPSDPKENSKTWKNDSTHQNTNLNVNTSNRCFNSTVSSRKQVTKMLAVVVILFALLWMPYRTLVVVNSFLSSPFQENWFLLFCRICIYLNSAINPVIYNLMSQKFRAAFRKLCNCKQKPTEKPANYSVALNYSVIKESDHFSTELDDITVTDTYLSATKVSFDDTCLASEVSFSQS
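TRHR-expressing cells loaded with fluo-8 calcium dye were read kinetically (ex 480/em 530) during compound addition, then stimulated with an EC20 of TRH (10 nM final). Enhancement of the Gq-mediated intracellular calcium response was scored.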
TRPML1 agonist = human mucolipin-1 channel agonism; Q9GZU1; TRPML1-expressing cells, Ca2+ dye fluorescence, FDSS; activation, % (concentration not given with the values); 0.12% of 410,000 active; AID 624414; in the data active = activation above about 50%; inconclusive = mostly about 30% to 49%; note: 0% is about no effect
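Calcium fluorescence on an FDSS kinetic reader gave the read-out. Tet-induced TRPML1-DL cells were plated overnight, dye-loaded (Ca8 with quencher, 45-90 min, room temperature, dark), then read 110 s after compound addition, and again 110 s after 4uM final 54-4 (EC80).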
TRHR ag = agonists of human TRH receptor; AID 493084; activation, % at 2 µM; TRHR cells, calcium flux fluo-8, FDSS agonist mode; 0.18% of 360,000 active; in the data active = activation above about 30%; note: 0% is about no effect
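TRHR-expressing cells loaded with fluo-8 calcium dye; 23 nL library compound pin-transferred, kinetic FDSS fluorescence (Ex 480/Em 530) recorded about 180 s for agonist-induced calcium release, before a 10 nM TRH EC20 addition for potentiator mode.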
TRPV1 potentiator = human TRPV1 potentiation; AID 540277; 0.02% of 320,000 active; potentiation, % at 8.33 µM; TRPV1-expressing cells, Fluo-8 calcium influx, capsaicin EC20 potentiation; Q8NER1; in the data active = potentiation above about 80%; inconclusive = between about 30% and that limit; note: 0% is about no effect
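Cells expressing TRPV1 were dye-loaded with Fluo-8 and read kinetically: 10 s baseline, 3 min after compound (agonist portion), then 2 min after EC20 capsaicin (allosteric enhancer portion). Calcium-bound dye fluorescence at 480/520 nm.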
TRPML1 blocker = inhibitors of human TRPML1 channel | 0.02% of 390,000 active | activity change, negative = inhibition, % (concentration not given with the values) | AID 624415 | TRPML1-inducible cells, Ca2+ dye fluorescence, FDSS; active compounds read low; inhibition of EC80 agonist-evoked calcium signal; in the data active = activity change below about -50%; inconclusive = between about -30% and that limit;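 note: stimulus is agonist 54-4 at its EC80 concentration; % is set by controls: 0 for no effect and ±100 for the full control effect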
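Calcium fluorescence in TRPML1-DL cells induced overnight with Tet: a 110 s read after compound pin addition, then a 110 s antagonist read after challenge with 54-4 at 4 uM final (EC80).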
TRPV1 ag = human TRPV1 agonism; 0.19% of 320,000 active; TRPV1-expressing cells, Fluo-8 calcium influx, agonist mode; AID 540275; activation, % at 8.33 µM; in the data active = activation above about 80%; inconclusive = between about 30% and that limit; note: 0% is about no effect
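TRPV1-expressing cells were cultured overnight at 35.5C and loaded with Fluo-8 calcium dye for 40 to 90 min at room temperature. After a 10 s baseline, compound was added and calcium influx was read kinetically for 3 min (ex 480/em 520 nm).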
* hit, by the source's call; ! = not active in a repeat.

Results for CCCCCC1CCC(C(=O)N2CCOCC2)CC1 (stereo not given) ?
TRHR enhancer: -2; TRPML1 agonist: 0; TRHR ag: -1; TRPV1 potentiator: 0; TRPML1 blocker: -8; TRPV1 ag: 94*

How did CCCSc1nc(O)c(C2OC(=O)c3c2ccc(OC)c3OC)c(=O)n1-c1ccccc1 (stereo not given) do in these assays?
TRHR enhancer: 3; TRPML1 agonist: -1; TRHR ag: 0; TRPV1 potentiator: 11; TRPML1 blocker: -12; TRPV1 ag: -3

What do the screens show for `CCCCn1nnnc1C(c1ccccc1)N1CCCN(Cc2ccc(F)cc2)CC1` (stereo not given)?
TRPML1 agonist: 0

How did CCOC(=O)[C@H]1[C@H]2COc3ccc(Br)cc3[C@@H]2N2C(=O)c3cc(F)c(F)cc3NC(=O)[C@@]12C do in these assays?
TRHR enhancer: 1; TRPML1 agonist: 2; TRHR ag: 0; TRPV1 potentiator: inconclusive; TRPML1 blocker: 4; TRPV1 ag: 84*

What do the screens show for `Cc1nc(N2CCCCC2)c2c(C)c(C(=O)Nc3ccccc3C(F)(F)F)sc2n1`?
TRHR enhancer: -6; TRPML1 agonist: 1; TRHR ag: 1; TRPV1 potentiator: -21; TRPML1 blocker: 4; TRPV1 ag: 89*

What do the screens show for `Cc1nc(N2CCN(c3ccccn3)CC2)c2c(C)c(C(=O)Nc3ccc(Br)cc3C)sc2n1`?
TRHR enhancer: -1; TRPML1 agonist: 55*; TRHR ag: 0; TRPV1 potentiator: 11; TRPML1 blocker: 1; TRPV1 ag: -2

Results for Cc1ccc(S(=O)(=O)N2CCN(c3nc(Nc4ccccc4O)nc4ccccc34)CC2)cc1 ?
TRPML1 agonist: 0

Results for Cc1ccc(C(=O)OC2OC(=O)C(Cl)=C2N2CCOCC2)cc1 (stereo not given) ?
TRHR enhancer: 30*; TRPML1 agonist: -1; TRHR ag: 1; TRPV1 potentiator: 1; TRPML1 blocker: 9; TRPV1 ag: -1

Results for COc1cccc(Nc2nc(C)nc3c2oc2ccccc23)c1 ?
TRHR enhancer: 15; TRPML1 agonist: 3; TRHR ag: -1; TRPV1 potentiator: -6; TRPML1 blocker: -7; TRPV1 ag: 80*

How did Cc1cccc(C(=O)NNC(=O)c2c(O)c3ccccc3n(C)c2=O)c1 do in these assays?
TRHR enhancer: 37*; TRPML1 agonist: 0; TRHR ag: -1; TRPV1 potentiator: 11; TRPML1 blocker: 1; TRPV1 ag: 1

What do the screens show for `CCN(CC)c1ccc2cc(/C(N)=N/NC(=O)c3cccs3)c(=O)oc2c1`?
TRHR enhancer: -4; TRHR ag: 25; TRPV1 potentiator: -8; TRPV1 ag: 19

How did Cc1occc1C(=O)NNS(=O)(=O)c1ccc(Cl)cc1 do in these assays?
TRHR enhancer: 37*; TRPML1 agonist: 0; TRHR ag: -1; TRPV1 potentiator: 30; TRPML1 blocker: 6; TRPV1 ag: -9

Results for CC(C)=CNNC(=O)c1ccc(O)cc1 ?
TRPML1 agonist: -1

How did Cc1csc[n+]1CC(=O)c1ccc(I)cc1 do in these assays?
TRPML1 agonist: 0

What do the screens show for `Cc1c(N=c2scc(-c3ccccc3)n2C)c(=O)n(-c2ccccc2)n1C`?
TRHR enhancer: -5; TRPML1 agonist: 0; TRHR ag: 0; TRPV1 potentiator: 95*; TRPML1 blocker: -7; TRPV1 ag: 5

Results for COc1ccccc1N1CCN(CCCNC(=O)Cn2ncc3c([nH]c4ccccc43)c2=O)CC1 ?
TRHR enhancer: 32*!; TRPML1 agonist: 0; TRHR ag: 0; TRPV1 potentiator: -1; TRPML1 blocker: 1; TRPV1 ag: 1

Results for O=C1CCC/C(=N/NC(=O)c2sc3ccccc3c2Cl)C1 ?
TRHR enhancer: 4; TRPML1 agonist: 58*; TRHR ag: 39*; TRPV1 potentiator: 15; TRPML1 blocker: -7; TRPV1 ag: 23

What do the screens show for `COc1ccc(C(=O)N[C@H](C(=O)NCc2ccco2)C(C)C)cc1`?
TRHR enhancer: -4; TRPML1 agonist: -1; TRHR ag: 0; TRPV1 potentiator: 15; TRPML1 blocker: 21; TRPV1 ag: -1
